From PubChem BioAssay AID1272365 (Small Molecule Screening Facility, UW Madison, 2018)
“And” between values parts separate entries of the source, which are not always exact repeats. Equal values may be shown once. The campaign covered roughly 430,000 compounds. About 2,600 (0.6%) were called active. The entries come from a sample that favours actives as a whole. Values without a mark were called inactive. Cut-off read from the data, not from the text of the source: active = inhibition mostly above about 37% (no sharp cut-off); inactive = mostly below about 20%.

tested on: PriA–SSB C-terminal tail interaction (Klebsiella pneumoniae); experiment: blocks PriA binding to SSB C-terminal tail, primary screen, biochemical, AlphaScreen (AID 1272365); settings: AlphaScreen SSBct-PriA binding, biotinylated peptide; at 33 µM, hits give high values;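 note: plate controls were negative control peptide for no effect and reference peptide for full effect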

Structure (SMILES) | inhibition
Cn1nc(CNS(=O)(=O)/C=C/c2ccccc2)c2c1CCCC2 | -3%
CCc1ccc(Nc2ccc([N+](=O)[O-])c3nonc23)cc1 | 79.3% (active)
Cc1ccc2nc(N(CCN(C)C)C(=O)c3ccc(S(=O)(=O)N4CCCCCC4)cc3)sc2c1 | 35% (active)
CS(=O)(=O)N1CCC(CNC(=O)c2cc3ccccc3o2)CC1 | -23%
Cc1cc(C(=O)NCC2CCCN2c2ccccc2)no1 (stereo not given) | 0%
Cc1oc2ccc(OCc3ccccc3)cc2c1C(=O)NCc1ccco1 | -4%
CC(=O)Nc1ccc(S(=O)(=O)N2CCN(S(=O)(=O)c3ccc(C)cc3)CC2)cc1 | -19%
COc1ccc(CCNC(=O)C(=O)Nc2ccc3c(c2)CCCN3C(=O)c2cccs2)cc1 | 1%
CCN(CC)CCOc1ccc2c(c1)C(=NNC(=O)c1ccccn1)c1cc(OCCN(CC)CC)ccc1-2 | 42.9% (active)
CON=Cc1ccc(N2CCOCC2)c([N+](=O)[O-])c1 | -5.72%
c1ccc(CN2CCC(N=C3NN=C(c4ccc5c(c4)OCCO5)CS3)CC2)cc1 | 49.7% (active)
O=C(CSc1cccc2cccnc12)Nc1ccc(Br)cc1 | 27.6%
Clc1cccc(N=C2NN=C(c3ccc4c(c3)OCCO4)CS2)c1 | 44.3% (active)
COc1ccc(-c2nnc(NC(=O)c3ccc(SC)cc3)o2)cc1 | -3%
CC(C)CS(=O)(=O)C1CCN(C(=O)c2cccc(Oc3ccc(F)cc3)c2)CC1 | -1%
O=C(NCCc1ccoc1)C(=O)Nc1ccc(F)cc1F | 8%
CCn1ccnc1CN1CCN(C)CC1 | 0%
CS(=O)(=O)N1CCC[C@H]1C(=O)Nc1nc(-c2ccccn2)cs1 | 75% (active)
Cc1cc(NC(=O)CSc2nnc(C)c3cnn(-c4ccc(F)cc4)c23)no1 | -7% and -11%
CCOc1ccc(N(CC)S(=O)(=O)c2cccc3nsnc23)cc1 | 4.13%
CSc1ccccc1NC(=O)C(=O)NC[C@]1(O)CCc2ccccc2C1 | -6%
O=C(NCCCn1ccnc1)C(=O)NCC1OCCN1S(=O)(=O)c1cc(F)ccc1F (stereo not given) | 70.1% (active)
O=C(NCCc1ccc(N2CCCC2)cc1)c1ccco1 | -19%
O=C(Cn1nc(-c2ccc(F)cc2)c2sc(N3CCCC3)nc2c1=O)NCc1ccccc1Cl | -4%

Structure (SMILES) | inhibition
COCCN1CCCc2ccc(NC(=O)c3cccc(OC)c3)cc21 | 53%
CS(=O)(=O)N1CCCC1C(=O)Nc1nc2c(F)cc(F)cc2s1 (stereo not given) | 5%
CCCN1C(=O)C(C)(C)COc2ccc(N)cc21 | 32%
O=S(=O)(Nc1ccc2[nH]ncc2c1)c1ccccc1Cl | 1.19%
COc1ccc(SCCC(=O)Nc2nc(-c3ccccn3)cs2)cc1 | 81% (active)
Cc1c(NC(=O)COc2cccc(OCCC(C)C)c2)c(=O)n(-c2ccccc2)n1C | -3%
CCOC(=O)CSc1nnc(CNC(=O)Cc2ccccc2)n1-c1ccccc1OC | -1.32%
Cc1cc(C)n(-c2nc(N)cc(=O)[nH]2)n1 | 73% (active)
COc1ccc(-c2nnc(SC(=O)N3c4ccccc4Sc4ccccc43)o2)cc1 | 42.2% (active)
COc1cc([N+](=O)[O-])cc(C=NNC(=O)c2ccc(C)nc2)c1O | 79.7%
O=C(Cc1csc(SCc2ccc(Cl)cc2)n1)Nc1ccc2c(c1)OCO2 | 1%
CS(=O)(=O)N1CCC(CNC(=O)c2nc3ccccc3s2)CC1 | -21%
CCC1SC(=S)N(C)C1=O (stereo not given) | -17%
Cc1ccc(NC(=O)CCc2csc(NC(=O)c3ccc(=O)[nH]c3)n2)cc1Cl | -9%
O=C(Nc1nnc(C2CCCO2)o1)c1cc2ccccc2oc1=O (stereo not given) | 4%
COc1ccc(S(=O)(=O)N2CCOCC2)cc1NC(=O)Cc1coc2cc(C)ccc12 | -2.71%
C=CC(=O)Nc1ccc(Nc2ccnc(Nc3ccc(N4CCN(C)CC4)cc3)n2)cc1 | 56.7% (active)
CCOc1ccccc1C(=O)N1CCC(Oc2cccc(C)n2)CC1 | -8%
N#CCSc1ncc(-c2ccc(Br)cc2)n1-c1ccc(F)cc1 | 7%
Cc1ccc(N2CCn3c2nc2c3c(=O)n(CCN3CCOCC3)c(=O)n2C)cc1Cl | 0%
Cc1cccc(N2CCN(C(=O)CCc3csc4nc(-c5ccccc5)cn34)CC2)c1 | -16%
O=C(NC(=S)Nc1ccccc1C(=O)O)c1ccc(-c2ccc(Br)cc2)o1 | 3.73%
Cc1cccc(-n2cnc(C(=O)NNC(=S)Nc3ccccc3)c2)n1 | 66.5% (active)
O=C(Oc1ccccc1[N+](=O)[O-])N(c1ccccc1)c1ccccc1 | 39% (active)

Structure (SMILES) | inhibition
CC1(C)C(=O)NCCN1C(=O)Cc1ccc2c(c1)OCO2 | -2% and -8%
CCn1nccc1C(=O)Nc1ccc(S(=O)(=O)NC23CC4CC(CC(C4)C2)C3)cc1 | -2.71%
Cc1cccc2[nH]c(COc3ccc(F)cc3)nc12 | -4%
CC1(C)N=C(SCC(=O)Nc2ccc(Br)cc2)C(c2ccccc2)=N1 | -5%
COc1ccccc1-c1nnc2n1N=C(c1ccc(Br)cc1)CS2 | -20%
O=C(CSc1nc2c(c(=O)[nH]1)CN(Cc1ccc(F)cc1)CC2)Nc1ccc(F)c(Cl)c1 | 0%
O=C(C1CC=CCC1)N1CCCC(S(=O)(=O)c2ccc(F)cc2)C1 (stereo not given) | -14%
O=[N+]([O-])c1ccc(C=NN2CCN(c3ccc(Cl)cc3)CC2)cc1 | -20.9%
Cn1cc(C(=O)NCC2(c3ccsc3)CCCC2)nn1 | -24%
N#Cc1nc(-c2cccc3ccccc23)oc1N | -28.7%
COc1ccc(N2CCN(C(=S)Nc3ccc(C(C)=O)cc3)CC2)cc1 | 5%
CN(c1ccccc1)c1ccc([N+](=O)[O-])c2nonc12 | 32.9%
Cc1cc(-c2nnc(NC(=O)C(C)C)o2)nn1C | -2%
O=C(CC1(n2cccc2)CCOCC1)Nc1nc(-c2ccccn2)cs1 | 109% (active)
COC(=O)c1sccc1S(=O)(=O)NCc1ccc(C(=O)c2ccco2)s1 | -24%
O=C(Oc1cccc(Oc2ccccc2)c1)N1CCCCC1 | -33%
COc1ccc(C)cc1NC(=O)Cc1csc(NS(=O)(=O)c2ccccc2)n1 | 6%
N#Cc1nccnc1N1CCC(CNC(=O)c2cc(=O)c3ccccc3o2)CC1 | -11%
O=[N+]([O-])c1ccc(N2CCCCC2)c2cccnc12 | 46.9%
O=C(NCCCn1ccnc1)c1cc(-c2ccccc2)on1 | 2.55%
COC(=O)C1CCN(C(=O)CCc2csc3nc(-c4ccc(OC)cc4)cn23)CC1 | -11%
Cc1ccc(S(=O)(=O)Nc2c(S(=O)(=O)c3ccccc3)c3nc4ccccc4nc3n2Cc2ccccc2)cc1 | 34.2%
COc1ccc(CCC(=O)N2CCC(Oc3cc(C)oc(=O)c3)C2)cc1Br (stereo not given) | 4%
CCOC(=O)c1ccccc1NC(=O)Cn1cnc2c(cnn2-c2ccc(C)cc2C)c1=O | 20%

Structure (SMILES) | inhibition
Cn1cccc1-c1noc(CNC(=O)c2n[nH]c(=O)c3ccccc23)n1 | -3%
COc1ccc2nc(N=C(N)NC(=O)N3c4ccccc4Sc4ccccc43)nc(C)c2c1 | -5.89%
OC(COCc1ccco1)CN1CCN(c2ccccc2)CC1 (stereo not given) | -2.32%
Cc1cc(F)ccc1S(=O)(=O)N1CCCOC1CNC(=O)C(=O)NCCC1=CCCCC1 (stereo not given) | 2.41%
O=CN1CCN(C(=O)c2ccc(Br)o2)CC1 | -5.54%
O=C(c1cccc(Oc2ncccn2)c1)N1CCCC1 | -8%
Cc1cc([N+](=O)[O-])c(N2CCC[C@@H]2C(=O)O)c([N+](=O)[O-])c1 | -16.2%
CCCOc1ccc(-c2nc(C#N)c(N3CCCCC3)o2)cc1 | 90% (active)
COc1ccc(S(=O)(=O)NCc2ccccc2-c2ccsc2)cc1Cl | -26%
O=C(c1cccs1)c1ccc(CNS(=O)(=O)CCOc2ccccc2)s1 | -4%
Cc1cc(NC(=O)CSc2nnc(CNC(=O)c3cccs3)o2)no1 | -5%
COC[C@@](C)(O)CNS(=O)(=O)c1ccccc1OC | -2%
COCCN1CCCc2ccc(NS(=O)(=O)c3ccc(C)c(Cl)c3)cc21 | 54% (active)
COc1ccc(/C=N\N=C2\NC(=O)C(CC(=O)NC(N)=O)S2)c(C(=O)O)c1OC (stereo not given) | -10%
O=C(Nc1ccc2c(c1)OCO2)c1ccc2nccnc2c1 | -19%
O=C(NC[C@]1(O)CCc2ccccc21)c1ccccc1F | -14%
Cc1ccc(NC(=O)C2CCCN2S(=O)(=O)c2cccc3cccnc23)c(C)c1 (stereo not given) | -5.79%
O=S(=O)(/C=C/c1ccccc1)N1CCCSCC1CN1CCOCC1 (stereo not given) | -4%
CCCN1CCCc2cc(CCNC(=O)CCC3CCCC3)ccc21 | 63% (active)
COc1ccc(OC)c(NC(=S)NCc2ccc3c(c2)cc(C)n3C)c1 | 81.2% (active)
COc1ccc(C)cc1NC(=O)CSc1ncc(-c2ccccc2)n1C | -3%
COc1cc(NC(=O)Cc2c(C)noc2C)ncn1 | -19%
CCN(CC)c1ccc(C=NNS(=O)(=O)c2cccc([N+](=O)[O-])c2)cc1 | 46.5% (active)
